# Measured values published in PubChem BioAssay AID488969 (Vanderbilt High Throughput Screening Facility, 2010).
# Over roughly 110,000 compounds, “z-score” has its median near -0.1; the highest 2% begin near 2. The entries come from a sample that favours the highest values as a whole. Activity calls are given as the source filed them.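 Rule for the calls: active = z-score in the third read window above 3 or below -3; inactive = the rest.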
# Target: Metabotropic glutamate receptor 8 (Rattus norvegicus) (UniProt P70579)
# Sequence (P70579 whole entry, looked up): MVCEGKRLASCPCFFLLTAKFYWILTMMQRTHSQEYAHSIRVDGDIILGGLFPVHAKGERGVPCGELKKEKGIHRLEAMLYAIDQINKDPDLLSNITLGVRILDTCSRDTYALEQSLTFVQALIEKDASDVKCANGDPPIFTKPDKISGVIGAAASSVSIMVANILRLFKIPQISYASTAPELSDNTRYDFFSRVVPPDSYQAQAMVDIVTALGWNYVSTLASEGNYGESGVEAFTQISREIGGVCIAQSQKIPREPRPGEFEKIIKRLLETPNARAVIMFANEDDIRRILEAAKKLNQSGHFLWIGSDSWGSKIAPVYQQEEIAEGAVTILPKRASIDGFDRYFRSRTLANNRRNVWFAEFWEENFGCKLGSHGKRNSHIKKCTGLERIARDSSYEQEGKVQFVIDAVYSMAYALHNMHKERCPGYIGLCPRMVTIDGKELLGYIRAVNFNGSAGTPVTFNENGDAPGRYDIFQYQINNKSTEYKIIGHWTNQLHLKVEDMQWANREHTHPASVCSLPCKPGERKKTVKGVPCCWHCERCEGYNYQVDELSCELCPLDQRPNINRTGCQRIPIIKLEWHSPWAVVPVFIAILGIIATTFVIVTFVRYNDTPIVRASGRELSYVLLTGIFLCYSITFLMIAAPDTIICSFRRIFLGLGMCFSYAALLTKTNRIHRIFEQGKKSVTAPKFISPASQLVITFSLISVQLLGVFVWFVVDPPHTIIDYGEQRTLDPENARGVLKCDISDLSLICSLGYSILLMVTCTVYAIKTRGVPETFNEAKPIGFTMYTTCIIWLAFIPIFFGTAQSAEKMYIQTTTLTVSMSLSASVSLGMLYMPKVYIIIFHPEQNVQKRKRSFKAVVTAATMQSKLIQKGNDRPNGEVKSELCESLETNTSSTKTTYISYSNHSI
# Assay: rat mGluR8 modulators via GIRK flux, primary screen, cell-based, thallium flux, HTS (AID 488969)
# Conditions: HEK293 rat mGluR8, GIRK (G protein-gated inwardly rectifying potassium channel) thallium flux, FluoZin2; at 10 µM; stronger effect = higher value; submaximal glutamate (EC20) added with thallium
row,SMILES,z-score
1,CNC(=S)N/N=C/c1ccccc1Cl,1.82
2,NC(Cc1ccc2nsnc2c1)C(=O)O (stereo not given),0.179
3,CCCc1nc2sc3c(=O)n(N)cnc3c2c2c1CCCC2,-0.191
4,COc1ccc(-c2ccc(/C=C3/C(=N)N4C=CSC4=NC3=O)o2)c([N+](=O)[O-])c1,0.455
5,Cc1cc(C)cc(C(=O)NCC(=O)OCC(=O)N2c3ccccc3NC(=O)C2(C)C)c1,-0.138
6,CCCCCCOC(=O)C(C#N)c1nc2ccccc2nc1N1CCN(C)CC1 (stereo not given),2.73
7,S=C(N/N=C1\C2CN3CCN(C2)CC1(c1ccccc1)C3)Nc1ccccc1,0.425
8,CCn1c(-c2csc3c2CCCC3)n[nH]c1=S,-0.181
9,COCCCNCCCCOc1ccccc1-c1ccccc1,0.319
10,COC(=O)N1CCN(c2ccc(OC)cc2)CC1,-0.134
11,O=C(NCCCN1CCCCC1)c1ccc2c(c1)NC(=O)C(N1CCCCC1)S2 (stereo not given),0.905
12,Cc1ccc(N2C(=O)c3n[nH]c(C)c3C2c2ccccn2)cc1 (stereo not given),-0.326
13,CC(C)[C@H](NC(=O)c1ccccc1F)C(=O)Nc1nc2c(s1)CCCC2,2.3
14,Cc1ccc(OCC(=O)Nc2ccccc2N2CCOCC2)c(C)c1,0.00977
15,CCN1CCN(Cc2cccc(Oc3ccccc3)c2)CC1,0.156
16,O=C(c1ccco1)N1CCCN(C(=O)c2ccco2)CC1,-0.354
17,Cn1c(=O)cc(SCC(=O)NCC2CCCO2)c2ccc(Cl)cc21 (stereo not given),0.0952
18,Cc1cccc(C)c1NC1=NC(=S)N(c2ccccc2)C12CCOC(C)(C)C2 (stereo not given),0.847
19,COc1cc(C(=O)NNC2=CC(=O)CC(C)(C)C2)cc(OC)c1OC,-0.21
20,O=C(c1ccccc1)c1ccc(Oc2ncccn2)cc1,-0.321
21,CCOc1ccc(N(CC(=O)N2CC=C(c3ccccc3)CC2)S(=O)(=O)c2c(C)noc2C)cc1,-0.285
22,Nc1nnnn1/N=C/c1ccc(N2CCCCC2)c([N+](=O)[O-])c1,1.18
23,Cc1onc(-c2c(F)cccc2Cl)c1C(=O)N1C=CC(C(F)(F)F)=NCC1,-0.013
24,COc1ccc(-c2ccc(CCC(=O)O)n2C(C)C)cc1,-0.109
25,O=C(NC(=S)Nc1ncc(Br)cc1Br)c1cncc(Br)c1,0.278
26,O=c1oc2ccccc2c(Nc2cccc3ccccc23)c1[N+](=O)[O-],-0.861
27,NC(=O)CSc1nc2c(sc3ccccc32)c(=O)n1CCCN1CCOCC1,0.869
28,CCC(=O)Nc1nc2ccc3nc(C)sc3c2s1,3.6 (active)

row,SMILES,z-score
1,CC1Cc2nc(SCC(=O)N3CCN(c4ccccc4)CC3)n(CCc3ccccc3)c(=O)c2S1 (stereo not given),-1.13
2,Cc1cc(C)c(S(=O)(=O)c2ccccc2)c(OC(=O)c2c(Cl)cccc2Cl)n1,-0.286
3,OC(CNCc1ccco1)Cn1c2ccc(Br)cc2c2cc(Br)ccc21 (stereo not given),0.138
4,Cn1c(=O)c2c(nc(NCc3ccc4c(c3)OCO4)n2Cc2ccccc2)n(C)c1=O,-1.09
5,Cc1ccc(SC(=O)COc2ccccc2C)cc1,-0.399
6,c1ccc(-n2nnnc2NC2CCCCC2)cc1,-0.018
7,CC(C)(C)c1ccc(-c2nc(-c3ccncc3)no2)cc1,-0.17
8,CCn1c(SCc2ccc(C#N)cc2)nnc1-c1cccc(Cl)c1,-0.177
9,CCN(c1ccccc1)S(=O)(=O)c1cc(C(=O)Nc2ccc(F)c(F)c2)ccc1F,-0.178
10,C=COCCNC(=O)Nc1ccc(Cl)c(Cl)c1,3.37 (active)
11,Cc1ccc(C(=O)NC(=S)NCC(=O)c2ccccc2)cc1,-0.021
12,Cc1cccc(NC(=O)C2CCCC2)c1,0.277
13,Cc1c(C)[n+](=O)c2c(n1[O-])CCC2,14.6 (active)
14,CC1CCCC(NC(=S)NC(=O)c2ccccc2Br)C1C (stereo not given),2.91
15,CCCCSc1nc(N)c(NC(=O)c2ccco2)c(=O)[nH]1,3.07 (active)
16,COc1ccccc1C(=O)NCc1ccccc1,-0.524
17,CCCCOC(=O)Nc1ccc(C(=O)OCCC)cc1,3.09 (active)
18,Fc1ccc(NC(=S)N2CCCCC2)cc1,0.208
19,CCN(CC)C(=O)c1sc(NC(=O)c2ccc(C)c([N+](=O)[O-])c2)c(C#N)c1C,0.0677
20,Cc1ccc(Nc2n[nH]c(C)c2[N+](=O)[O-])cc1C,2.51
21,O=C(CSc1ccc(-c2ccco2)nn1)c1ccc(F)cc1,-0.0218
22,COCCCNC(=O)Cn1ncc2ccsc2c1=O,-0.327
23,CN(C)CCCOC(=O)c1ccccc1Cl,0.35
24,Cc1ccc(NC(=S)N/N=C/c2c(C)nn(-c3ccccc3)c2N2CCCC2)cc1,0.376
25,O=C(NC1CCCCC1)c1sc(N2CCOCC2)nc1-c1ccccc1,0.0133
26,CCn1c(NC(=S)Nc2ccccc2)nc2ccccc21,15.2 (active)
27,C/C(=N\O)C(C)NC(=O)c1ccccc1 (stereo not given),3.54 (active)
